This is an account of results in PubChem BioAssay (EPA / NIEHS).

The target of assay [1] is Paired box protein Pax-6 (Homo sapiens) (UniProt P26367). Put plainly: ATG_Pax6_CIS: Attagene CIS-FACTORIAL HepG2 Assay for human Paired Box 6 (PAX6) (AID 2282956). The settings on record: HepG2 CIS-FACTORIAL PAX6 reporter transcription, RNA readout; actives raise or lower the signal. The method in brief:
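Values derive from bidirectional curve fitting of reporter mRNA signal relative to DMSO. HepG2 cells bearing transfected cis-regulated MRTUs were exposed for 24 h; transcripts were read by RT-PCR and capillary electrophoresis.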

The nature of assay [2]: ATG_PXRE_CIS: Attagene CIS-FACTORIAL HepG2 Assay for human Pregnane X Receptor Element (PXRE) (AID 2282957). The settings on record: HepG2 Attagene CIS-FACTORIAL PXRE reporter, mRNA; actives raise or lower the signal. An outline of the steps: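 Bidirectional activity, baselined to DMSO, derived from reporter mRNA fluorescence (RT-PCR plus capillary electrophoresis) in HepG2 cells bearing cis-promoter reporter units, 24 h exposure.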

The nature of assay [3]: ATG_PPRE_CIS: Attagene CIS-FACTORIAL HepG2 Assay for human Peroxisome Proliferator-activated Response Element (PPRE) (AID 2282958). The note with it: HepG2 PPRE cis-element reporter, Attagene transcription factor profiling; actives raise or lower the signal. The method in brief: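 HepG2 cells transiently transfected with multiplexed cis-element reporter units measure endogenous transcription factor activity. After 24 h compound exposure, reporter mRNA is quantified by RT-PCR, 6-FAM labeling, HpaI digestion and capillary electrophoresis; bidirectional fits are made against DMSO baseline.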

Assay [4] in a line: ATG_RORE_CIS: Attagene CIS-FACTORIAL HepG2 Assay for human RAR-related Orphan Receptor Element (RORE) (AID 2282959). The settings on record: HepG2 Attagene cis-factorial RORE reporter, mRNA; actives raise or lower the signal. The method in brief:
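HepG2 cells transiently transfected with multiple cis-element reporter transcription units, exposed to chemical for 24 h. Reporter mRNA quantified by RT-PCR, 6-FAM primer-extension labeling, HpaI digestion and capillary electrophoresis; bidirectional fit versus DMSO baseline.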

The nature of assay [5]: ATG_Sox_CIS: Attagene CIS-FACTORIAL HepG2 Assay for human SRY-box transcription factor (SOX) (AID 2282960). The settings on record: HepG2 Attagene cis-factorial SOX reporter, mRNA; actives raise or lower the signal. The method in brief:
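HepG2 cells transiently transfected with cis-element-driven multiple reporter transcription units, dosed 24 h; reporter mRNA measured by RT-PCR, FAM labelling, HpaI digestion and capillary electrophoresis. Bidirectional fit versus DMSO baseline.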

Assay [6] addresses Transcription factor Sp1 (Homo sapiens) (UniProt P08047). The assay can be described thus: ATG_Sp1_CIS: Attagene CIS-FACTORIAL HepG2 Assay for human Specificity Protein 1 (Sp1) (AID 2282961). The settings on record: HepG2 Sp1 cis-reporter transcription, actives raise or lower the signal. An outline of the steps:
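HepG2 cells transiently transfected with multiple reporter transcription units driven by cis-regulatory elements; Sp1-responsive reporter mRNA measured 24 h after dosing by RT-PCR and capillary electrophoresis fluorescence, fitted bidirectionally against DMSO baseline.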

Assay [7] in a line: ATG_SREBP_CIS: Attagene CIS-FACTORIAL HepG2 Assay for human Sterol Regulatory Element Binding (SREBP) (AID 2282962). The note with it: HepG2 Attagene cis-factorial SREBP reporter, mRNA; actives raise or lower the signal. An outline of the steps: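 Values derive from bidirectional curve fitting with DMSO as baseline. The underlying measurement is reporter mRNA from cis-element-regulated units in transiently transfected HepG2, quantified by RT-PCR and capillary electrophoresis after 24 h exposure.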

Assay [8] addresses Signal transducer and activator of transcription 3 (Homo sapiens) (UniProt P40763). Put plainly: ATG_STAT3_CIS: Attagene CIS-FACTORIAL HepG2 Assay for human Signal Transducer and Activator of Transcription 3 (STAT3) (AID 2282963). The note with it: HepG2, Attagene cis-factorial STAT3 reporter transcription; actives raise or lower the signal. The method in brief:
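Readout is reporter transcript quantified by RT-PCR and capillary electrophoresis, with 6-FAM primer extension and HpaI digestion. Total RNA is taken 24 h after dosing transiently transfected HepG2 carrying cis-regulated reporter units. Bidirectional fit against DMSO.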

A short description of assay [9]: ATG_TA_CIS: Attagene CIS-FACTORIAL HepG2 Assay for human TA Basal Promoter (AID 2282964). The note with it: HepG2 Attagene CIS-factorial TA basal promoter reporter; actives raise or lower the signal. The method in brief:
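HepG2 cells transiently transfected with multiple reporter units under cis promoter elements, reporting endogenous transcription factor activity; this endpoint tracks the TA basal promoter as background control. Reporter mRNA after 24 h dosing measured by RT-PCR/capillary electrophoresis; bidirectional fits versus DMSO.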

The nature of assay [10]: ATG_TCF_b_cat_CIS: Attagene CIS-FACTORIAL HepG2 Assay for human T-Cell-Factor with beta-catenin (TCF/b-cat) (AID 2282965). The note with it: HepG2 TCF/beta-catenin cis-reporter transcription, actives raise or lower the signal. The method in brief:
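Endogenous transcription factor activity is captured through cis-promoter reporter constructs transiently introduced into human HepG2 liver cells. Induced reporter mRNA is measured after 24 h and fitted bidirectionally relative to DMSO.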

A short description of assay [11]: ATG_TGFb_CIS: Attagene CIS-FACTORIAL HepG2 Assay for human Transforming Growth Factor (TGF) (AID 2282967). The settings on record: HepG2 Attagene CIS TGFb reporter, mRNA transcription; actives raise or lower the signal. An outline of the steps: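 HepG2 cells transiently transfected with cis-promoter-driven multiple reporter units measure endogenous TF activity; reporter mRNA quantified at 24 h by RT-PCR, FAM labeling, HpaI digestion and capillary electrophoresis. Bidirectional fit vs DMSO.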

Assay [12] is described as follows: ATG_VDRE_CIS: Attagene CIS-FACTORIAL HepG2 Assay for human Vitamin D Receptor Element (VDRE) (AID 2282968). The note with it: HepG2 VDRE cis-reporter transcription, actives raise or lower the signal. An outline of the steps: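 Readout is VDRE-driven reporter mRNA reflecting endogenous factor activity in human HepG2 cells, sampled 24 h post-dose. Quantification used labelled RT-PCR products separated by capillary electrophoresis; bidirectional analysis relative to DMSO.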

Assay [13] concerns the target Estrogen receptor (Homo sapiens) (UniProt P03372). The assay can be described thus: ATG_ERa_TRANS: Attagene TRANS-FACTORIAL HepG2 Assay for human Estrogen Receptor alpha (ERa) (AID 2282970; active = hit-call score of the fitted dose curve at least 0.9, where 1 is the maximum). The note with it: HepG2 Attagene TRANS ERa GAL4 reporter, mRNA. An outline of the steps:
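Signal derives from fluorescence of labelled reporter PCR fragments separated by capillary electrophoresis. HepG2 cells transiently carrying multiple GAL4-UAS reporter units were treated 24 hours, and induction above DMSO baseline was fitted as activity.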

For assay [14], the target named is X-box-binding protein 1 (Homo sapiens) (UniProt P17861). Put plainly: ATG_Xbp1_CIS: Attagene CIS-FACTORIAL HepG2 Assay for human X-box Binding Protein 1 (XBP1) (AID 2282972). The note with it: HepG2 XBP1 cis-element reporter, Attagene multiplex; actives raise or lower the signal. The method in brief:
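Human hepatoma HepG2, cis-element reporter system, 24 h treatment; mRNA quantified by RT-PCR/CE fluorescence; fit relative to DMSO.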

The nature of assay [15]: ATG_M_19_TRANS: Attagene TRANS-FACTORIAL HepG2 Assay for M19 Transcription Factor (Internal Marker) (AID 2282974; active = hit-call score of the fitted dose curve at least 0.9, where 1 is the maximum). The settings on record: HepG2 Attagene TRANS-FACTORIAL M19 internal marker reporter. An outline of the steps: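 HepG2 cells transiently transfected with multiple GAL4-UAS reporter transcription units were exposed to chemicals for 24 h. Reporter mRNA was read by RT-PCR, 6-FAM primer extension, HpaI digestion and capillary electrophoresis; gain of signal fitted relative to DMSO.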

A short description of assay [16]: ATG_GAL4_TRANS: Attagene TRANS-FACTORIAL HepG2 Assay for GAL4 (Internal Marker) (AID 2282976; active = hit-call score of the fitted dose curve at least 0.9, where 1 is the maximum). The note with it: HepG2 Attagene TRANS GAL4 internal marker reporter. The method in brief: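 Liver HepG2 line bearing multiplexed GAL4-UAS reporter constructs; 24 h chemical treatment. Transcripts were quantified as fluorescent fragments on capillary electrophoresis after RT-PCR and HpaI cut, with activity fitted upward from DMSO.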

A short description of assay [17]: ATG_TAL_CIS: Attagene CIS-FACTORIAL HepG2 Assay for human TAL Basal Promoter (AID 2282966).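 Note: background control endpoint measuring basal TAL promoter reporter mRNA not a specific factor.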 The note with it: HepG2 Attagene cis-factorial TAL promoter reporter; actives raise or lower the signal. An outline of the steps:
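Human hepatoma HepG2 cells, transfected with promoter-regulated reporter units, were treated 24 h. Reporter transcript levels, measured through RT-PCR and capillary electrophoresis, were fitted for gain or loss relative to DMSO.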

The target in assay [18] is Steroid hormone receptor ERR1 (Homo sapiens) (UniProt P11474). The assay can be described thus: ATG_ERRa_TRANS: Attagene TRANS-FACTORIAL HepG2 Assay for human Estrogen-Related Receptor alpha (ERRa) (AID 2282971; active = hit-call score of the fitted dose curve at least 0.9, where 1 is the maximum). The settings on record: HepG2 Attagene TRANS reporter, ERRa transactivation. The method in brief: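 Signal gain relative to DMSO for an ERRa-Gal4 chimeric receptor, read as reporter mRNA by RT-PCR/capillary electrophoresis. Human HepG2 liver cells, transient multiplex reporter transfection, 24 h chemical exposure.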

Structures are written as SMILES. Inconclusive results are not listed. Calls of active or inactive are those of the source. Rule for the calls, unless noted: active = hit-call score of the fitted dose curve at least 0.9, where 1 is the maximum; inactive = score below 0.9.

Chain of Paired box protein Pax-6 (Homo sapiens) (P26367 whole entry, looked up): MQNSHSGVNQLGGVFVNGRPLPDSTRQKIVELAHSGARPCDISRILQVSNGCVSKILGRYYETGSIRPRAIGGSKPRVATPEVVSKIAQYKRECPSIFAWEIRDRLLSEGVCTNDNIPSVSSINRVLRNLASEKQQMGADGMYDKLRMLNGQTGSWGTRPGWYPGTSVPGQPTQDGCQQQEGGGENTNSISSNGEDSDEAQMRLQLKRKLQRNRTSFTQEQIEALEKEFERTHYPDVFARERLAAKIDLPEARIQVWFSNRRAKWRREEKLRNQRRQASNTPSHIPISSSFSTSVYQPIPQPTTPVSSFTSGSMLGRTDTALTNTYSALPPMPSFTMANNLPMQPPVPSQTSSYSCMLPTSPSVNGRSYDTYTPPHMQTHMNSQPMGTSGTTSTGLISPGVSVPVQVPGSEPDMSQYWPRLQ
Chain of Estrogen receptor (Homo sapiens) (P03372 whole entry, looked up, the tested form may be a part): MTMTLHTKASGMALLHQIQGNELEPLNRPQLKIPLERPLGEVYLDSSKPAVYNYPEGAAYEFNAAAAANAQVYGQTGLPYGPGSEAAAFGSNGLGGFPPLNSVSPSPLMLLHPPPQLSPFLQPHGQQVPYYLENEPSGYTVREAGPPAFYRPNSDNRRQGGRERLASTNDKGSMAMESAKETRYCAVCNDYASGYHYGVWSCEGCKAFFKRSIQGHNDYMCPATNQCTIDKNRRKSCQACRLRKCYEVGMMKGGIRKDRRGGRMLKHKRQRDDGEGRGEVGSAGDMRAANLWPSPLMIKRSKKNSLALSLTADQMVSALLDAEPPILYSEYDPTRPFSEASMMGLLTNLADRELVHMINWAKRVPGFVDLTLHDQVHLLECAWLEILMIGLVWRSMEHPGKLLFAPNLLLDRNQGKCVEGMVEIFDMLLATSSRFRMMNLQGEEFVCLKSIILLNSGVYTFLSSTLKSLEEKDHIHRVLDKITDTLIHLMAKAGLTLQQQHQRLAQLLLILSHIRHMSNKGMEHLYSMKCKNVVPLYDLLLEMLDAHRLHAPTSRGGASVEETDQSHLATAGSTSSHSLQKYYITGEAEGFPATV
Chain of X-box-binding protein 1 (Homo sapiens) (P17861 whole entry, looked up): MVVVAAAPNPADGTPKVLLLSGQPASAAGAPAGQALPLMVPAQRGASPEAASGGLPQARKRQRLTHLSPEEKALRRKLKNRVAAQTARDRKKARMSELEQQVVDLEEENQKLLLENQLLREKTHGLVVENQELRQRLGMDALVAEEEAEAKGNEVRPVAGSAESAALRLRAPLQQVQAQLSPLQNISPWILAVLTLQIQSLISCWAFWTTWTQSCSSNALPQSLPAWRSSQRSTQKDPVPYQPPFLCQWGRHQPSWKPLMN
Chain of Transcription factor Sp1 (Homo sapiens) (P08047 whole entry, looked up): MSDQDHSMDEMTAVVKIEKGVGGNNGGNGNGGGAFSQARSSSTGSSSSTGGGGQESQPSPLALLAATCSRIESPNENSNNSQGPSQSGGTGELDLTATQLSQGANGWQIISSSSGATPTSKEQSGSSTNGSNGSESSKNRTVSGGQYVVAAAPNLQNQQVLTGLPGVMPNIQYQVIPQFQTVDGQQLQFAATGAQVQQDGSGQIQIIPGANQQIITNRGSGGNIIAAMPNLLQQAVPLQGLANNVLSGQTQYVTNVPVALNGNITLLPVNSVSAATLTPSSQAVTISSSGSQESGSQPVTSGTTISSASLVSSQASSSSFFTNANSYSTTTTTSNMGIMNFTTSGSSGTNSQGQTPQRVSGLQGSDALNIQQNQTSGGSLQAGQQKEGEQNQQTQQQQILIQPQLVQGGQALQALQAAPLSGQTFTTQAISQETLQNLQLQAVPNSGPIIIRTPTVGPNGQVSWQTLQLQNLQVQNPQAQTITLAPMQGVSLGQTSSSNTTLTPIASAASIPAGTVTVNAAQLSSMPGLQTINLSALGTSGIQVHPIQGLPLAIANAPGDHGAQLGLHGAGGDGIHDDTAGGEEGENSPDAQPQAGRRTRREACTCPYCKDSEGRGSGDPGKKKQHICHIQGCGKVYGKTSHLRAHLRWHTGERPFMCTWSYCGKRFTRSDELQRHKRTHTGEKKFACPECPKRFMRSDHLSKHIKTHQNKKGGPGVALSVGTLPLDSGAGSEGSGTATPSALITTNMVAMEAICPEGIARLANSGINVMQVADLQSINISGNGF
Chain of Signal transducer and activator of transcription 3 (Homo sapiens) (P40763 whole entry, looked up): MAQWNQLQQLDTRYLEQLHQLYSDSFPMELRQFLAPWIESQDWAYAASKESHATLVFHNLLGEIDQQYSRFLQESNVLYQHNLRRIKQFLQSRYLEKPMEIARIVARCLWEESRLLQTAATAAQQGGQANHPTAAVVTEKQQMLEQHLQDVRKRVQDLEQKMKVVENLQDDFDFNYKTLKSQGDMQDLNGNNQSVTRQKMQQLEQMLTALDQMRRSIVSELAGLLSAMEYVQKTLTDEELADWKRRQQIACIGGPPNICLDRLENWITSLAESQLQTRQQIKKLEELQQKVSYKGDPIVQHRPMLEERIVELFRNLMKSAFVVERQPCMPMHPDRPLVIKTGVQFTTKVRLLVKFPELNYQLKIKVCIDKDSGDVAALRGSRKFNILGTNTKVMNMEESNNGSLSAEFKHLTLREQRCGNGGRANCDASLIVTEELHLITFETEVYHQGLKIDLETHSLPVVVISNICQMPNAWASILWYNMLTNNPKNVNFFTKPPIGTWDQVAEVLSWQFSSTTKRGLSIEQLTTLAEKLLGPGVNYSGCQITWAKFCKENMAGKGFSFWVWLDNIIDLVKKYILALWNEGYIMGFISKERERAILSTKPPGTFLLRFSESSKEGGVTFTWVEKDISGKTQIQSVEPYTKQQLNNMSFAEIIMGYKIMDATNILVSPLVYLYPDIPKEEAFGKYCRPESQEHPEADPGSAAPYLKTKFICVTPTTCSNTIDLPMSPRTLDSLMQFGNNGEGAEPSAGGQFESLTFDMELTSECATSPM
Chain of Steroid hormone receptor ERR1 (Homo sapiens) (P11474 whole entry, looked up, the tested form may be a part): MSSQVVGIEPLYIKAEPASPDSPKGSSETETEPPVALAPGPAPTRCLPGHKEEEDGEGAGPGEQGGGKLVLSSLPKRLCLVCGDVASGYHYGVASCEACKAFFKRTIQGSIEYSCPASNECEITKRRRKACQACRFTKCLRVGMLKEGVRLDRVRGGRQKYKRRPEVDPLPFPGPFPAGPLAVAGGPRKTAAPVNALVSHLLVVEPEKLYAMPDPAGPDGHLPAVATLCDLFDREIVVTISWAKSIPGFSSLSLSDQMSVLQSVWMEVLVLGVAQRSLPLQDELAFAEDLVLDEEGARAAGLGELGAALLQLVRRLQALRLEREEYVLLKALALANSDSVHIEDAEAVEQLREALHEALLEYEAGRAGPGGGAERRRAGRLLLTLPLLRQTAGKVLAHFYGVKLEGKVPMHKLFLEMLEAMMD

In the case of `CC(=O)CCc1ccc(O)cc1`, the result in [1], in [2], in [3], in assay [4], in [5] and in assay [6] was inactive. The outcome in [7], in assay [8], in assay [9], in [10], in assay [11] and in assay [12] was inactive. For the same compound, the compound was called inactive in assay [13], in assay [14], in [15] and in [16].
Consider `CCCC[N+](C)(CCCC)CCCC`, for which the compound was called inactive in assay [1], in assay [2], in [3], in assay [4], in [5] and in assay [6]. For the same compound, the result in assay [7], in [9], in assay [10], in [17], in [11] and in assay [12] was inactive. Further, the call in assay [14], in [15] and in [16] was inactive.
Turning to `CC(C)(O)CCc1ccccc1`, the compound was called inactive in [1], in assay [2], in assay [3], in [4], in [5] and in [6]. In addition, the compound was called inactive in assay [7], in assay [8], in assay [9], in assay [17], in [11] and in assay [12]. Besides, the compound was classed as inactive in assay [13] and in [14].
For `CC12CCC(C1)C(C)(C)C2O` (configuration not stated), the call in assay [1], in [2], in assay [3], in assay [4], in assay [5] and in assay [6] was inactive. The compound was classed as inactive in assay [7], in assay [9], in assay [17], in assay [11], in assay [12] and in assay [13]. The result in [14] and in assay [16] was inactive.
As for `OCCCO`, the result in assay [1], in assay [2], in [3], in assay [4], in assay [5] and in assay [6] was inactive. The outcome in assay [7], in assay [8], in assay [9], in assay [10], in assay [11] and in [12] was inactive. The call in assay [14] and in assay [16] was inactive.
For `C1=COCCC1`, the call in [1], in assay [2], in assay [3], in assay [4], in assay [5] and in assay [6] was inactive. Moreover, the compound was classed as inactive in assay [7], in assay [8], in [9], in assay [17], in [11] and in assay [12]. The result in assay [13], in [14] and in assay [15] was inactive.
`ClCCOCCOCCCl`: the compound was classed as inactive in assay [1], in [2], in [3], in assay [4], in assay [5] and in assay [6]. Further, the compound was classed as inactive in [7], in [8], in assay [9], in [10], in assay [11] and in assay [12]. Further, the compound was called inactive in [14] and in [16].
For the compound `NS(=O)(=O)c1cc(C(=O)O)c(NCc2ccco2)cc1Cl`, the call in [1], in [2], in [3], in assay [4], in [5] and in [6] was inactive. For the same compound, the compound was called inactive in assay [7], in assay [8], in assay [9], in [10], in assay [17] and in [12]. In addition, the outcome in [14] and in assay [16] was inactive.
`CCC(C)C1CCCCC1=O` (configuration not stated): the call in assay [1], in assay [2], in [3], in [4], in assay [5] and in assay [6] was inactive. Also, the compound was classed as inactive in [7], in assay [8], in assay [9], in assay [10], in [17] and in assay [12]. The compound was classed as inactive in assay [13], in assay [18], in assay [14], in assay [15] and in assay [16].
For `c1ccc2c(c1)-c1ccc3ccc4cccc5cc-2c1c3c45`, the outcome in [1], in assay [3], in assay [5], in assay [6], in [7] and in assay [8] was inactive. Besides, the call in assay [9], in assay [17], in assay [11], in assay [12] and in assay [14] was inactive. Moreover, the AC50 was 1020 nM (active) in assay [2], 163 nM (active) in assay [4] and 422 nM (active) in [13].

By AC50 is commonly meant the midpoint of the concentration-response curve, whichever way the signal moves.
